Source: PubChem BioAssay AID1159580 (chemical genetic matrix, 2015)
In all, about 5,500 compounds went through this assay and about 2,000 (36%) were called active. Another 18% or so got no clear call; they are omitted. Cut-off read from the data, not from the text of the source: active = normalized growth mostly below about 0.91 (no sharp cut-off); inconclusive = no clear call, values can overlap the other calls; inactive = mostly above about 0.92. Some of the results follow.

Experiment: chemical genetic growth profiling, strain panel (AID 1159580);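 note: tested at 20 µM; growth read once vehicle control cultures reached saturation at 30 °C; 1 = growth at the plate median or of vehicle wells; lower values mean less growth of the strain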
Details: S. cerevisiae deletion strains, growth OD

Measured: normalized growth

O=c1c(O)c(-c2ccccc2)oc2ccccc12
inactive: locus YJR043C, strain POL32, active compounds read low 0.981 | locus YJR075W, strain HOC1, active compounds read low 0.982 | locus YKL009W, strain mrt4, active compounds read low 0.988 | locus YKL068W, active compounds read low 0.988 | locus YKL085W, strain MDH1 (second series), active compounds read low 0.994 | locus YKL085W, strain MDH1, active compounds read low 0.994 | locus YKR001C, strain vps1, active compounds read low 1.02 | locus YLR039C, strain RIC1, active compounds read low 1.01 | locus YLR058C, strain SHM2, active compounds read low 0.977 | locus YLR102C, strain apc9, active compounds read low 0.997 | locus YLR262C, strain YPT6, active compounds read low 1 | locus YLR268W, strain sec22, active compounds read low 1.03 | locus YLR330W, strain CHS5, active compounds read low 0.997 | locus YLR342W, strain FKS1 (second series), active compounds read low 1.01 | locus YLR371W, strain rom2, active compounds read low 0.974 | locus YLR418C, strain cdc73, active compounds read low 0.97 | locus YML016C, strain PPZ1, active compounds read low 1 | locus YML032C, strain rad52, active compounds read low 0.956 | locus YML124C, strain tub3, active compounds read low 0.988 | locus YMR078C, strain ctf18, active compounds read low 0.996 | locus YMR125W, strain sto1, active compounds read low 0.933 | locus YMR223W, strain ubp8, active compounds read low 0.965 | locus YMR307W, strain GAS1, active compounds read low 0.963 | locus YNL067W, strain RPL9B, active compounds read low 0.994 | locus YNL128W, strain TEP1, active compounds read low 0.966 | locus YNL233W, strain BNI4, active compounds read low 1.02 | locus YNL250W, strain rad50, active compounds read low 0.975 | locus YNL271C, strain bni1, active compounds read low 0.993 | locus YNL298W, strain CLA4, active compounds read low 0.996 | locus YNL307C, strain MCK1, active compounds read low 0.995 | locus YNR052C, strain pop2, active compounds read low 0.959 | locus YOL006C, strain TOP1, active compounds read low 1.06 | locus YOL012C, strain htz1 0.87 | locus YOL147C, strain pex11, active compounds read low 0.996 | locus YOR061W, strain CKA2, active compounds read low 0.966 | locus YOR069W, strain VPS5, active compounds read low 0.999 | locus YOR136W, strain idh2, active compounds read low 0.991 | locus YOR144C, strain elg1, active compounds read low 0.982 | locus YOR184W, strain ser1, active compounds read low 0.988 | locus YOR316C, strain cot1, active compounds read low 0.986 | locus YPL256C, strain CLN2, active compounds read low 0.886 | locus YPR119W, strain clb2, active compounds read low 0.992 | locus YPR141C, strain kar3, active compounds read low 0.993 | locus YPR163C, strain tif3, active compounds read low 0.984 | locus YPR167C, strain met16, active compounds read low 0.978 | strain wtn01, active compounds read low 1.05
active: locus YJL187C, strain SWE1, active compounds read low 0.758 | locus YJR066W, strain TOR1, active compounds read low 0.766 | locus YKL160W, strain elf1, active compounds read low 0.678 | locus YKR026C, strain gcn3, active compounds read low 0.777 | locus YKR091W, strain srl3, active compounds read low 0.82 | locus YLL001W, strain dnm1, active compounds read low 0.512 | locus YLL026W, active compounds read low 0.354 | locus YLL041C, strain sdh2, active compounds read low 0.872 | locus YLR027C, strain aat2, active compounds read low 0.681 | locus YLR113W, strain HOG1, active compounds read low 0.851 | locus YLR221C, strain rsa3, active compounds read low 0.612 | locus YLR258W, strain gsy2, active compounds read low 0.655 | locus YLR262C, strain YPT6 (second series), active compounds read low 0.228 | locus YLR320W, strain mms22, active compounds read low 0.503 | locus YLR342W, strain FKS1, active compounds read low 0.513 | locus YLR357W, strain rsc2, active compounds read low 0.584 | locus YLR370C, strain arc18, active compounds read low 0.364 | locus YLR384C, strain iki3, active compounds read low 0.877 | locus YML120C, strain ndi1, active compounds read low 0.844 | locus YMR058W, strain fet3, active compounds read low 0.0896 | locus YMR129W, active compounds read low 0.872 | locus YMR205C, strain PFK2, active compounds read low 0.506 | locus YMR231W, strain pep5, active compounds read low 0.128 | locus YNL071W, strain lat1, active compounds read low 0.301 | locus YNL183C, strain NPR1, active compounds read low 0.8 | locus YNL209W, strain ssb2, active compounds read low 0.159 | locus YNL248C, strain rpa49, active compounds read low 0.567 | locus YNL322C, strain KRE1 (second series), active compounds read low 0.851 | locus YNR049C, strain mso1, active compounds read low 0.616 | locus YOR001W, strain rrp6, active compounds read low 0.805 | locus YOR070C, strain gyp1, active compounds read low 0.561 | locus YOR080W, strain dia2, active compounds read low 0.689 | locus YOR083W, strain WHI5, active compounds read low 0.565 | locus YOR106W, strain vam3, active compounds read low 0.163 | locus YOR231W, strain MKK1, active compounds read low 0.834 | locus YOR265W, strain rbl2, active compounds read low 0.467 | locus YOR270C, strain vph1, active compounds read low 0.16 | locus YOR290C, strain snf2, active compounds read low 0.589 | locus YPL051W, strain arl3, active compounds read low 0.262 | locus YPL078C, strain atp4, active compounds read low 0.553 | locus YPL106C, strain sse1, active compounds read low 0.676 | locus YPL240C, strain hsp82, active compounds read low 0.762
